In the library only some 3.8% were active in any assay of this set; here they are far more common.
DSG3 Ab inh = inhibitors of pemphigus antibody binding to human desmoglein-3; P32926; DSG3-coupled beads, scFv-anti-DSG3-GFP binding, flow cytometry; hits give low values; binding (percent of control), % at 10 µM; actives 0.48% (n = 310,000);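 active = binding more than 3 SD below its plate's average and above zero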;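 note: hits lower antibody fragment binding to DSG3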
Target sequence (P32926 whole entry, looked up, the tested form may be a part): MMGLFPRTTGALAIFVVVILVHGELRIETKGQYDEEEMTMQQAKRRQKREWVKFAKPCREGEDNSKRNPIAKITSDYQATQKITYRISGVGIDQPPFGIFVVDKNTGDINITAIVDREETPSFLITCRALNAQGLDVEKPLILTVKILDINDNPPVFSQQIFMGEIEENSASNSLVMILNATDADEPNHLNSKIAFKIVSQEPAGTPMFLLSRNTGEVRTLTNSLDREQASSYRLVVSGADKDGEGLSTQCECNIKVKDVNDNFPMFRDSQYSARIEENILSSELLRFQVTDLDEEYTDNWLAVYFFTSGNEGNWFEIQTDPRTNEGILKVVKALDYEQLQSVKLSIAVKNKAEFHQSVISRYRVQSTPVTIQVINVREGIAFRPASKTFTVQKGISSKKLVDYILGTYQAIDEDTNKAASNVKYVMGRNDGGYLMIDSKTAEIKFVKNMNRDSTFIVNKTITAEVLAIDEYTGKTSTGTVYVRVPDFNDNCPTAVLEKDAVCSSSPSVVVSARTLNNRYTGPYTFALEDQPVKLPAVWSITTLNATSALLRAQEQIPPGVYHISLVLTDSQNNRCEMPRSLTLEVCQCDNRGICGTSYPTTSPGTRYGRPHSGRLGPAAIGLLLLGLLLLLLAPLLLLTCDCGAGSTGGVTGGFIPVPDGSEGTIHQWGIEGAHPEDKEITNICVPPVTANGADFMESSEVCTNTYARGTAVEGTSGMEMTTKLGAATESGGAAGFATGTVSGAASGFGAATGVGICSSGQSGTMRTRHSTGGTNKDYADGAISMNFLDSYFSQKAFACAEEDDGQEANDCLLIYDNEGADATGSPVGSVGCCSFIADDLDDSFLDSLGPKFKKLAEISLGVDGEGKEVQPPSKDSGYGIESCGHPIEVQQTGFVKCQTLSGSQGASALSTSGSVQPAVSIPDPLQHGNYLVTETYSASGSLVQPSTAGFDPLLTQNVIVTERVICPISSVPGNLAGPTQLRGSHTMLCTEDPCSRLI
PfM18AAP inh-1 = blocks P. falciparum M18 aspartyl aminopeptidase; AID 1822; inhibition, % at 7.35 µM; actives 1.2% (n = 290,000); recombinant PfM18AAP, H-Glu-NHMec fluorogenic cleavage;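 active = inhibition above the campaign mean inhibition over all tested compounds plus 3 SD, cut at about 28% in these data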;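 note: 0% = plate median of test compound wells and 100% = 2 mM ZnCl2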
PAFAH1B2 inh = blocks human PAF acetylhydrolase 1b catalytic subunit 2; P68402; actives 1.2% (n = 340,000); inhibition, % at 3.39 µM; recombinant PAFAH1B2, FP-rhodamine activity probe, fluorescence polarization;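 active = inhibition above the mean of all tested compounds plus 3 SD, cut at about 24% in these data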;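 note: 0% = enzyme with DMSO and 100% = wells lacking PAFAH1B2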
PAFAH1B3 FP inh = PAFAH1B3 (human) inhibition; AID 492972; recombinant PAFAH1B3, FP-rhodamine probe, fluorescence polarization; Q15102; inhibition, % at 3.39 µM; actives 0.28% (n = 340,000);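 active = inhibition above the screen-wide average of all tested compounds plus 3 SD, cut at about 25% in these data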;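 note: 0% = enzyme with DMSO only and 100% = wells lacking PAFAH1B3 protein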
pPAFAH FP inh = inhibitors of human plasma PAF acetylhydrolase (pPAFAH); recombinant pPAFAH, FP-rhodamine probe fluorescence polarization; Q13093; inhibition, % at 3.39 µM; actives 1.5% (n = 330,000);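 active = inhibition above the mean inhibition across the screen plus 3 SD, cut at about 25% in these data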;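 note: inhibitors block binding of the rhodamine activity-based probe so polarization drops; 0% = enzyme with DMSO and 100% = wells lacking pPAFAH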
PAFAH2 inh = PAFAH2 (human) inhibition. Q99487. recombinant PAFAH2, FP-rhodamine activity probe, fluorescence polarization. inhibition, % at 3.39 µM. actives 0.99% (n = 340,000);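 active = inhibition above the mean over all tested compounds plus 3 SD, cut at about 30% in these data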;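 note: inhibitors block probe labeling of enzyme so polarization drops; 0% = enzyme with DMSO and 100% = wells lacking PAFAH2 protein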
PfM18AAP inh-2 = confirmation of Plasmodium falciparum M18 aspartyl aminopeptidase inhibitors; shares compounds with PfM18AAP inh-1; recombinant PfM18AAP, H-Glu-NHMec fluorogenic cleavage; inhibition, % at 7.35 µM; actives 28% (n = 2,400); AID 2170;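 active = mean inhibition over replicate wells above the hit cutoff set for the earlier primary screen, cut at about 29% in these data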;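 note: 0% = median of test compound wells and 100% = 2 mM ZnCl2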
CTSL1 counter = counter-screen for PFM18AAP inhibitors: confirmation of human cathepsin L inhibitors. shares compounds with PfM18AAP inh-1. purified cathepsin L1, Z-Leu-Arg-MCA fluorescence. inhibition, % at 5.96 µM. 2,400 tested, under 10 active. AID 2178;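 active = average inhibition across replicates above the hit cutoff set in the earlier primary screen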;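 note: 0% = median of test compound wells and 100% = Z-Phe-Ala-diazomethylketone 1 µM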
pPAFAH FP conf = pPAFAH (human) inhibition, confirmed; shares compounds with pPAFAH FP inh; recombinant pPAFAH, FP-Rh probe fluorescence polarization; inhibition, % at 3.39 µM; actives 72% (n = 2,300);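 active = mean inhibition of the triplicate above the hit cutoff set for the earlier primary screen, cut at about 25% in these data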;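 note: 0% = enzyme with DMSO and 100% = wells lacking pPAFAH enzyme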
An asterisk follows results filed as active; . = no result given.

SMILES | DSG3 Ab inh | PfM18AAP inh-1 | PAFAH1B2 inh | PAFAH1B3 FP inh | pPAFAH FP inh | PAFAH2 inh | PfM18AAP inh-2 | CTSL1 counter | pPAFAH FP conf
N/C(=N\OC(=O)C1CCCCC1)c1ccc(Br)cc1 | 100 | -3 | 6 | 14 | -2 | 3 | . | . | .
CC(Nc1cccc2ccccc12)C(=O)N/N=C/c1ccc([N+](=O)[O-])cc1 (configuration not stated) | 99 | -11 | 2 | 12 | 16 | 5 | . | . | .
CC(/C=N/n1cnnc1)=C\c1ccco1 | 103 | 55* | 6 | -1 | 5 | -3 | -7 | 2 | .
Cn1c(O)c(/C=N/NC(=O)c2cc3ccccc3cc2O)c2ccccc21 | 113 | 32* | 37* | 37* | 62* | 13 | 0 | 7 | 49*
CCn1c(SCC(=O)c2ccc(O)c(O)c2)nnc1-c1ccc(C)cc1 | 105 | 43* | 3 | 14 | 43* | 45* | 19 | -9 | 72*
O=C(CCC1CCCN(C(=O)c2cc(F)ccc2F)C1)N1CCN(c2ccccn2)CC1 (configuration not stated) | 110 | . | . | . | . | . | . | . | .
Cc1ccc(S(=O)(=O)N2CCOCC2)cc1-c1n[nH]c(=S)n1-c1ccccc1 | . | . | 20 | 1 | -2 | -2 | . | . | .
CCCNc1c(NC(=O)c2ccc3c(c2)OCO3)c(=O)oc2ccccc12 | 94 | -14 | 3 | 8 | 4 | -4 | . | . | .
O=C(COC(=O)c1cccnc1Cl)NCC1CCCO1 (configuration not stated) | 94 | 2 | 0 | -1 | 10 | 5 | . | . | .
COc1cccc(/C=C/C(=O)OCC(=O)Nc2ccc3c(c2)OCCO3)c1 | 101 | . | . | . | . | . | . | . | .
Cc1ccc(NC(=S)N(CCN(C)C)Cc2cccs2)c(C)c1 | 127 | 36* | 1 | 6 | -5 | 0 | 7 | 1 | .
C[C@@H]1CN([C@@H](C)CO)C(=O)c2cc(Br)cnc2O[C@@H]1CN(C)S(C)(=O)=O | 94 | . | . | . | . | . | . | . | .
Cc1cccc(Nc2nc(-c3ccc(O)c(O)c3)cs2)n1 | 111 | 54* | 2 | 21 | 51* | 7 | 28 | -5 | 28*
Oc1ccc(-c2csc(Nc3ccccn3)n2)cc1O | 107 | 64* | 5 | 21 | 40* | 11 | 47* | -4 | 32*
COc1cccc(C(=O)NCCNC(=O)c2ccc(C)nc2)c1 | 101 | -2 | -6 | 6 | -1 | -2 | . | . | .
Cc1oc2c(O)c(O)ccc2c(=O)c1-c1cnn(-c2ccccc2)c1 | 99 | 32* | 1 | 6 | 51* | 33* | 27 | -2 | 60*
N#CC1=C(N)NC(SCC(=O)O)=C(C#N)C12CCCC2 | 98 | 3 | 1 | 5 | 4 | 13 | . | . | .
COc1cc(-c2nnc(SCc3cc(=O)oc4cc(O)c(O)cc34)o2)cc(OC)c1OC | 97 | 35* | 4 | 28* | 59* | 42* | 2 | 5 | 75*
O=C(NCc1ccccn1)c1ccccc1OCc1ccccc1Cl | 102 | . | . | . | . | . | . | . | .
COc1ccc(NS(=O)(=O)c2ccc(N3C(=O)CCC3=O)cc2)cc1 | 102 | 7 | 6 | 11 | 12 | 3 | . | . | .
O=C(O)c1ccc(Nc2nc3c(s2)CCCC3)cc1 | 84 | 11 | 4 | -7 | -1 | -4 | . | . | .
O=[N+]([O-])c1ccc(N/N=C/c2cccc(O)c2O)cc1 | 101 | 36* | 11 | 31* | 60* | 5 | 4 | 1 | 56*
O=C(COC(=O)c1ccc(Br)o1)NC1CCCCC1 | 102 | 0 | 0 | 3 | 8 | 17 | . | . | .
Cc1c(Br)c(=O)oc2c(Br)c(O)c(O)cc12 | 81 | 39* | 51* | 47* | 63* | 83* | 9 | -10 | 81*
COc1ccccc1N1C(=O)C2CC(C)=C(C)CC2C1=O (configuration not stated) | 98 | 2 | -1 | 8 | -2 | 8 | . | . | .
SMILES | DSG3 Ab inh | PfM18AAP inh-1 | PAFAH1B2 inh | PAFAH1B3 FP inh | pPAFAH FP inh | PAFAH2 inh | PfM18AAP inh-2 | CTSL1 counter | pPAFAH FP conf
CC(=O)C(C(C)=O)c1c(Cl)c(O)c(O)c2c(C(=O)c3ccccc3)coc12 | 99 | 55* | 0 | -9 | 59* | 10 | 55* | 3 | 45*
CC1CCN(c2ccc(/C=N\Nc3nncn3N)cc2[N+](=O)[O-])CC1 | 86 | 53* | 9 | 7 | 3 | 4 | -18 | -4 | .
O=c1c(O)c(-c2ccc(O)c(O)c2)oc2cc(O)cc(O)c12 | 76 | 76* | 29* | 53* | 53* | 1 | 65* | -5 | 82*
CCc1nn2c(=O)cc(COc3ccc(/C=C4\C(=N)N5N=C(CC(C)C)SC5=NC4=O)cc3)nc2s1 | . | 4 | . | . | 1 | . | . | . | .
N#Cc1c(SCC(=O)Nc2nncs2)sc2c(O)cc(=O)[nH]c12 | 108 | 53* | 14 | 36* | 49* | 37* | 29* | -4 | 10
Cc1ccc(NC(=O)Cn2sc3nc(C)cc(C)c3c2=O)c(Cl)c1 | 81 | 67* | 4 | 5 | -2 | -3 | 45* | 5 | .
Cc1ccc2cc(CNC[C@H]3O[C@@H](n4cc(C)c(=O)[nH]c4=O)C[C@@H]3O)c(N3CCOCC3)nc2c1 | 104 | . | . | . | . | . | . | . | .
N#C/C(=C/c1ccc(O)c(O)c1)c1nc2ccccc2[nH]1 | 96 | 62* | 45* | 58* | 63* | 62* | 43* | -1 | 79*
O=C1NC(=O)C(c2ccccc2[N+](=O)[O-])=C1Nc1ccc(O)c(Cl)c1 | 96 | 40* | 0 | 8 | 44* | 12 | -81 | -4 | 6
Cc1ccc(C(=O)Nc2nnc(CC(=O)N/N=C/c3ccc(O)c(O)c3)s2)cc1 | 86 | 56* | 14 | 19 | 51* | 28 | 50* | 5 | 87*
O=[N+]([O-])c1ccccc1NC(=S)N/N=C/c1ccc(O)c(O)c1 | 96 | 59* | 5 | 24 | 59* | 49* | 40* | 1 | 64*
CCOC(=O)N1CCN(S(=O)(=O)c2ccc(C(=O)NNc3nc4c(C)cccc4s3)cc2)CC1 | 79 | 38* | 8 | 17 | 19 | -13 | -16 | 5 | .
Cc1ccc([N+](=O)[O-])cc1-c1[nH]c(-c2ccc(O)c(O)c2)nc1-c1ccccc1 | 99 | 73* | 3 | 19 | 65* | -2 | 74* | 0 | 83*
N#CCC(=O)N/N=C1\CCCCC1C1CCCCC1 (configuration not stated) | . | 44* | 20 | 1 | -2 | 0 | -29 | -6 | .
Oc1ccc(/C=N/Nc2ccnc3cc(Cl)ccc23)c(O)c1O | 93* | 49* | 37* | 48* | 44* | 35* | -61 | 7 | 57*
